# Screens (PubChem)
# A selection: hits, their analogues and other compounds. The true share with any hit is near 6.8%.
# PINK1 modulator = changes PINK1 expression; PINK1 immunofluorescence, high-content cytometry, 24 h; Potency, µM (highest dose often 76.6 µM), for the others: top-dose activation (PINK1 increase), actives largely listed as activators; 410,000 tested, 0.2% active; active = well fitted activation curve with a large enough effect; inconclusive = small, poorly fitted or top-dose-only effect; cell line not stated here; also: % of control where 0% means no effect; nearly all actives have a fitted effect of over 65% in size
#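 Readout is PINK1 immunofluorescence, quantified alongside mitochondrial, cell and nuclear markers by laser-scanning microplate cytometry. Cells from a stable line were exposed to compound titrations (5 concentrations) for 24 hours, with CCCP controls.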
# KB-V1 cytotox = KB-V1 MDR subline cytotoxicity. KB-V1 MDR cells viability, CellTiter-Glo, 72 h. Potency, µM (doses to about 46.1 µM), usual class: cytotoxic. 400,000 tested, 3.4% active; also: % is scaled to controls: 0 for no effect and ±100 for the full control effect; nearly all actives have a fitted effect of over 60% in size
#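 In this primary screen, KB-V1 cells overexpressing P-gp are incubated with library compounds (lowest to highest concentration) for 72 h at 37 degrees C before a luminescent ATP viability read.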
# PTAP TSG101 blk = blocks PTAP/TSG101 interaction to inhibit HIV-1 budding; Q99816; Fluorescence polarization, FITC-PTAP peptide / Tsg101 binding; Potency, µM (series often up to 115 µM), for the others: top-dose activity change, negative = inhibition, most hits filed as inhibitors; 340,000 tested, under 10 active; active = well fitted inhibition curve with a large enough effect in the main read-out, with a control signal flat, not every such curve was filed as active; inconclusive = small, poorly fitted or top-dose-only effect, or effect the other way, or a change in a side signal; inactive = no such curve, though single readings can be large or run the other way; also: % of control where 0% means no effect
# Target sequence (Q99816 whole entry, looked up): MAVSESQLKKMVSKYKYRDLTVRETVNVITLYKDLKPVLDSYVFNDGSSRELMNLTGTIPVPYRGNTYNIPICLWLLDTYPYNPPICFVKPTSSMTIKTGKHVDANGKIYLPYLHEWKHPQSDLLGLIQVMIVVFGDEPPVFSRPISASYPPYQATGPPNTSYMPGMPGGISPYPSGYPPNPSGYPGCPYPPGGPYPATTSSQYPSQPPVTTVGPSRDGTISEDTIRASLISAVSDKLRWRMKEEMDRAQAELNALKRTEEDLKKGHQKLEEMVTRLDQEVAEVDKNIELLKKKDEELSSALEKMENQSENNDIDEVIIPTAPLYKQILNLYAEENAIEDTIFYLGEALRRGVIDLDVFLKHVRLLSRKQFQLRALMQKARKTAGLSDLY
#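 Steps: Tsg101 binding domain dispensed (10 uM final), compounds pinned in DMSO, FITC-labeled PTAP-motif peptide added (50 nM final); after 20 min binding at room temperature, polarization measured.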
# SW480 rerep = inducers of DNA re-replication in SW480 colon cancer cells; AID 624297; SW480 DNA re-replication, Hoechst DNA content imaging, 48 h; 340,000 tested, 1.8% active; Potency, µM (top dose mostly 46.1 µM), without a hit: at the top dose re-replication activation, hits mostly activators; also: % of control where 0% means no effect; nearly all actives have a fitted effect of over 55% in size
#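 Cells (250 per well) received 23 nL compound or DMSO by pin tool and were kept 48 hr at 37 C, 5% CO2. Nuclei were then stained with Hoechst for 40 min and scanned for DNA content.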
# KB-3-1 tox = kills parental KB-3-1 adenocarcinoma cells; KB-3-1 viability, CellTiter-Glo ATP luminescence, 72 h; Potency, µM (series often up to 46.1 µM), hits mostly cytotoxic; 400,000 tested, 1.4% active; AID 1347075; also: % is scaled to controls: 0 for no effect and ±100 for the full control effect; nearly all actives have a fitted effect of over 60% in size
#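 Parental KB-3-1 adenocarcinoma cells in phenol-red-free DMEM with 10% FBS were pin-treated with compounds at several concentrations, incubated 72 h at 37 °C, and viability read by CellTiter-Glo luminescence; concentration-effect curves were fitted after normalization.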
# MCF10A rereplic = induces DNA re-replication in MCF 10a normal breast cells; MCF 10A DNA re-replication, Hoechst nuclear intensity, 48 h; Potency, µM (top dose mostly 46.1 µM), for the others: top-dose activity, positive = re-replication, actives largely listed as activators; 350,000 tested, 2.9% active; AID 624296; also: % of control where 0% means no effect; nearly all actives have a fitted effect of over 50% in size
# * hit, by the source's call; i = inactive; ? = inconclusive; / = no result given; [ ] = another dose, or the depositor's remark. Unless noted, calls follow the shape of the dose curve; as a rule, active = well fitted curve in the direction sought with a large enough effect; inconclusive = small, poorly fitted or top-dose-only effect, or another doubt; inactive = no such curve, though single readings can be large; an effect the other way counts as inactive or inconclusive. Potency is read from the fitted curve at half-maximal effect.
SMILES,PINK1 modulator,KB-V1 cytotox,PTAP TSG101 blk,SW480 rerep,KB-3-1 tox,MCF10A rereplic
COc1ccccc1/C=N\Nc1cn[nH]c(=O)c1Cl,1.4%,8.2µM*,-0.2%,-38.1%,i,10.4%
COCCNc1nc(-c2ccccc2CO)c2sc(-c3ccccc3)cc2n1,5.0%,20.6µM*,/,/,5.8µM*,/
COc1ccc(-c2noc(CSc3nnc(-c4ccncc4)n3-c3ccc(C)c(C)c3)n2)cc1,2.0%,/,/,/,/,/
CCCCNC(=O)C[C@@H]1C[C@@]2(C(=O)OCC)CCCC=C2N(Cc2ccc(Cl)cc2Cl)C1=O,6.3%,9.2µM*,/,/,?,/
CSc1nc(NCC(C)O)c2c3c(sc2n1)CN(C)CC3 (stereo not given),0.2%,i,-7.8%,-6.0%,i,-4.7%
O=C1/C(=C/c2ccc(F)cc2)SC(=S)N1Nc1ncc(C(F)(F)F)cc1Cl,3.2%,i,-4.3%,?,i,3.66µM*
Cc1ccc(C)c2[nH]c(=O)c(CN(Cc3nnnn3C3CCCCC3)CC3CCCO3)cc12 (stereo not given),?,i,-10.8%,24.7%,i,?
O=C(NCCN1C(=O)S/C(=C\c2ccc(OC(F)F)cc2)C1=O)C1=COCCO1,7.2%,?,-1.8%,20.6µM*,?,18.4µM*
CC(C)(C)OC(=O)N1CCC(c2c(C(=O)Nc3ccc4c(c3)OCCO4)cnn2-c2ccc(Cl)cc2)CC1,1.8%,i,/,/,i,/
Cn1cc(/C=C/C(=O)c2ccccc2)c2ccccc21,5.5%,?,1.5%,?,i,?
CC1(c2cccc3ccccc23)OC(=O)c2ccccc21 (stereo not given),9.1%,18.4µM*,-1.1%,11.2%,?,?
CC1CC(C)CN(C(=O)c2cc3c(=O)n4ccccc4nc3s2)C1 (stereo not given),0.7%,i,-3.3%,27.4%,i,20.6µM*
CCn1c(N2CCN(C(=S)NCC(C)C)CC2)nc2ccccc21,/,10.3µM*,-9.3%,17.2%,i,18.4µM*
Cc1[nH]c2ccccc2c1SCC(=O)NNC(=O)Nc1ccc(OC(F)(F)F)cc1,-1.5%,i,-2.1%,-3.1%,i,13µM*
CCC(=O)Nc1cc(Cl)ccc1C(=O)O,-0.4%,i,-6.6%,1.1%,i,12.3%
C=CCOc1c(Br)cc(/C=C2\SC(=Nc3ccccc3)NC2=O)cc1OC,?,i,-0.1%,18.9%,i,?
O=C(COc1ccc(Cl)cc1)OCc1cc(=O)n2nc(C3CCCCC3)sc2n1,-0.2%,?,/,/,i,/
O=C(Nc1ccc2c(c1)OCCO2)c1ccc2nccnc2c1,-0.9%[38.3 µM],i,-7.5%,1.3%,i,7.31µM*
COc1cc2c(-c3ccc(O)cc3)nc3c(c(C)nn3-c3ccccc3)c2cc1OC,-2.0%,3.66µM*,-0.8%,?,?,14.6µM*
COc1ccccc1NC(=O)Cn1cnc2sc(C)c(S(=O)(=O)N3CCCCC3)c2c1=O,-0.8%,9.2µM*,-1.4%,-37.9%,i,-2.0%
COc1ccc(C2Nc3ccccc3C(=O)N2c2ccc(F)cc2)cc1CSc1ccccn1 (stereo not given),?,i,-2.1%,2.2%,i,?
Cc1ccc(S(=O)(=O)c2c(Nc3cc(F)ccc3F)sc(C(=O)c3ccc(F)cc3)c2N)cc1,6.5%,?,/,/,?,/
Cc1cc(C(=O)COC(=O)c2ccc[nH]c2=O)c(C)n1-c1ccc(F)cc1,2.3%,18.4µM*,-2.5%,-28.8%,i,-10.2%
CCOC(=O)CN(C(=O)COc1nc(-c2ccccc2)cc(C)c1C#N)c1ccccc1,7.1%,i,-1.8%,-2.3%,?,10.7%
CC(=O)Nc1ccc(S(=O)(=O)NCCSCc2cccc(Cl)c2)cc1,-0.3%,i,-0.3%,0.4%,i,3.8%
SMILES,PINK1 modulator,KB-V1 cytotox,PTAP TSG101 blk,SW480 rerep,KB-3-1 tox,MCF10A rereplic
CCOC(=O)/C(C#N)=C/c1ccc(-c2ccsc2C(=O)OC)o1,25.1µM*,i,?,-0.8%,i,?
CCOc1ccccc1/C=N\Nc1cnn(Cc2ccccc2)c(=O)c1Cl,0.0%,i,-8.8%,11.2%,i,?
Cc1ccc(Cn2c(C)c(CNCCCc3ccccc3)c(C(=O)O)c2C)cc1,-1.2%,i,/,/,i,/
COc1ccc(N2CCC(CNC(=S)Nc3cc(C)cc(C)c3)C2)cc1 (stereo not given),3.8%,i,1.1%,?,i,?
Cc1cc(C)c(C)c(OCCOCCNCc2ccccc2)c1,18.9%,14.6µM*,-3.9%,?,i,?
Cc1ccc(C(=O)N/N=C/c2ccc([N+](=O)[O-])s2)cc1,1.5%,?,-4.8%,?,i,24.1%
CCn1c(C(=O)N2CCc3ccccc3C2)cc2oc3ccccc3c21,-1.5%,i,-1.3%,1.3%,i,16.4µM*
O=C(Nc1ncc(Cc2cccc([N+](=O)[O-])c2)s1)c1ccco1,5.5%,i,0.0%,-1.2%,5.8µM*,?
O=C(c1nn2c(C(F)(F)F)cc(-c3cccs3)nc2c1Br)N1CCCc2ccccc21,6.8%,?,-0.3%,?,?,?
Cc1cccc(C2=NN(c3ccccc3)[C@H](CO)[C@H]2c2ccccc2)c1,12.7%,i,0.6%,16.4µM*,i,2.31µM*
O=C(Nc1ccc(Oc2ccccc2)nc1)C1CCN(Cc2ccco2)CC1,0.0%,i,0.0%,6.2%,i,6.5%
CCOc1ccc(CC(=O)NCCc2csc(-c3ccc(C)cc3)n2)cc1,1.9%,/,/,/,/,/
Cc1cc(C)n(-c2nc(NC(C)C)nc(NC(C)(C)C)n2)n1,1.8%,i,/,/,i,/
CCOc1ccccc1NC(=O)c1nc[nH]c1C(=O)Nc1ccccc1OCC,13.6%,i,-4.5%,20.6µM*,?,?
O=C(Nc1ncc(Cc2ccc(SC(F)F)cc2)s1)c1ccc(OC(F)F)cc1,-2.3%,0.326µM*,-1.4%,?,0.206µM*,?
CCc1ccc(NC(=O)N2CCOc3ccc(Cl)cc32)cc1,0.6%,/,/,/,/,/
CCN(CC(O)CON=C1c2ccccc2-c2ccccc21)S(=O)(=O)c1ccc(C)cc1 (stereo not given),15.7%,18.4µM*,-1.6%,2.1%,i,?
O=C(NCc1ccccc1F)C1CCCN1C(=O)NC1CCCCC1 (stereo not given),3.0%,20.6µM*,-2.4%,-7.7%,i,2.7%
CN(C)c1ccc(-c2cc(Nc3ccc(F)cc3)ncn2)cc1,1.6%,/,/,/,/,/
